# NPC1 prom act – qHTS Assay for NPC1 Promoter Activators; Huh7 NPC1 promoter luciferase reporter, 24 h; Potency, µM (top dose mostly 9.22 µM), inactives show at the highest dose activation, hits mostly activators; hit rate 2.4% among 320,000; further: % of control where 0% means no effect; nearly all actives have a fitted effect of over 60% in size
#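 Luciferase expression driven by the NPC1 promoter was measured in stably transfected Huh7 cells after a 24 h compound incubation, using a luciferase reagent and a luminescence read.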
# FLuc counter – qHTS profiling assay for firefly luciferase inhibitor/activator using purifed enzyme and Km concentrations of substrates (counterscreen for miR-21 project); Luciferin 4-monooxygenase (Photinus pyralis), P08659; hit rate 6.9% among 360,000; AID 588342, 2011; Potency, µM (highest dose often 57.5 µM), inactives show at the top dose activity change, negative = inhibition, actives largely listed as inhibitors; purified FLuc, Km substrates, luminescence inhibition;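 further: plate controls were vehicle for no effect and reference inhibitor for full effect; nearly all actives have a fitted effect of over 55% in size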
# Target sequence (P08659 whole entry, looked up): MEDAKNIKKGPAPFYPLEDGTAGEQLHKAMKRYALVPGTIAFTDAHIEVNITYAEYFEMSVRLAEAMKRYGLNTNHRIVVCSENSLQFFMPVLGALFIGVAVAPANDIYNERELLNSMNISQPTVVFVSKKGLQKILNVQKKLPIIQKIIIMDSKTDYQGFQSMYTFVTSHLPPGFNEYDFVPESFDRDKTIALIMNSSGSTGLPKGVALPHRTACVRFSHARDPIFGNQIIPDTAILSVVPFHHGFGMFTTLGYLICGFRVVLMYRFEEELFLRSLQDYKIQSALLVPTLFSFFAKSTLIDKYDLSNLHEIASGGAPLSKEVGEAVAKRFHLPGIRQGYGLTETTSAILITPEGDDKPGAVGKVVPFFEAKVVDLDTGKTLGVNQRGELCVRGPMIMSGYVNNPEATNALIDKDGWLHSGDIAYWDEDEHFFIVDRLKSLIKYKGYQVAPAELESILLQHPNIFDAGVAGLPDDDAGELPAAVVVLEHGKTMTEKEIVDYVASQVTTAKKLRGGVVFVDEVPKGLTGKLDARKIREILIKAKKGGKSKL
#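 Biochemical qHTS of compounds, final roughly 60 µM downward over six points, against 10 nM purified firefly luciferase using Km concentrations of substrates (10 uM D-luciferin, 10 uM ATP) in Tris acetate pH 7.5 buffer; luminescence output.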
# SMN2 splice up – qHTS Assay for Enhancers of SMN2 Splice Variant Expression. HEK293 SMN2-luciferase splicing reporter, luminescence, 30-36 h. Potency, µM (titrated, usually from 46.1 µM), without a hit: at the top dose activity change, positive = activation, usual class: activators. hit rate 2.8% among 210,000; further: % of control where 0% means no effect; nearly all actives have a fitted effect of over 55% in size
#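 qHTS luciferase splicing reporter: luminescence rises when SMN2 exon 7 is included in transfected HEK293 cells. Compound exposure lasted 30-36 h at 37C, with 4.5 mM final sodium butyrate as control, followed by a ONE-Glo read.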
# uPA generation – qHTS for Inhibitors of Cell Surface uPA Generation; AID 540303, 2011; cell surface uPA generation assay, qHTS; hit rate 0.31% among 330,000; Potency, µM (top dose mostly 38.3 µM), without a hit: top-dose activity change, negative = inhibition, actives largely listed as inhibitors; active means well fitted inhibition curve with a large enough effect; inconclusive means small, poorly fitted or top-dose-only effect; inactive means no such curve, though single readings can be large or run the other way; tested in mouse RAW 264.7 cells; further: on the % scale 0 is the no-effect control and ±100 the full control effect; nearly all actives have a fitted effect of over 55% in size
# Rab9 promoter act – qHTS Assay for Rab9 Promoter Activators. Potency, µM (series often up to 9.22 µM), inactives show at the highest dose activation, negative = inhibition, hits mostly activators. hit rate 2.8% among 320,000. Huh7 Rab9 promoter-luciferase reporter, luminescence, 24 h; further: % of control where 0% means no effect; nearly all actives have a fitted effect of over 60% in size
#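 Luminescence read-out: Huh7 cells stably expressing Rab9-luciferase, treated 24 h with compound at 37 °C, then lysed with luciferase reagent for 10 min at ambient before reading.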
# ELG1 genotox – qHTS screen for small molecules that induce genotoxicity in human embryonic kidney (HEK293T) cells expressing luciferase-tagged ELG1; HEK293T ELG1-luciferase reporter, luminescence, 16 h; Potency, µM (highest dose often 46 µM), inactives show top-dose activity change, positive = activation, most hits filed as activators; hit rate 1.3% among 330,000; AID 504466, 2011; further: % of control where 0% means no effect; nearly all actives have a fitted effect of over 60% in size
#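 16 hr compound incubation (37 °C, 5% CO2) of HEK293T cells carrying luciferase-tagged ELG1; luciferase then measured by ONE-Glo luminescence after 30 min at RT.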
# * hit, by the source's call; ? = inconclusive; / = no result given; [ ] = another dose, or the depositor's remark. In the library only some 7.3% were active in any assay of this set; here they are far more common. Unless noted, the call rests on the fitted dose curve; in most records, active means well fitted curve in the direction sought with a large enough effect; inconclusive means small, poorly fitted or top-dose-only effect, or another doubt; inactive means no such curve, though single readings can be large; an effect the other way counts as inactive or inconclusive. Potency means the concentration at half of the fitted maximal effect.
SMILES,NPC1 prom act,FLuc counter,SMN2 splice up,uPA generation,Rab9 promoter act,ELG1 genotox
CCOC(=O)N1CCN(C(=O)c2ccccc2NC(=O)COc2ccccc2)CC1,22%,-19%,/,1%,4%,-4%
Cc1cc(C(=O)CSc2nc3ccccc3o2)c(C)n1C1CC1,2.2µM*,13µM*,11µM*,3%,2.2µM*,18µM*
Cc1ccc(C#N)c(SCC(=O)Nc2nccs2)n1,0.79µM*,-11%,1.8µM*,6.3µM*,0.45µM*,1.8µM*
O=C(/C=C/Nc1ccc([N+](=O)[O-])cc1Br)c1cccc2ccccc12,3.2µM*,2.4µM*,5.6µM*,-2%,1.1µM*,?
CC(=O)Nc1ccc(N=NC2C(=O)N(C(N)=S)N=C2C)cc1 (centres undefined),?,12µM*,/,9%,?,?
CCOC(=O)C1CCC(CN(Cc2ccc(Cl)cc2)S(=O)(=O)c2cccc(Cl)c2C)CC1 (centres undefined),/,-2%,/,/,/,/
Cc1ccc(C(=O)N2CCN(c3ccc(NC(=S)NC(=O)c4cccs4)cc3)CC2)cc1,-12%,1%,/,-4%,-23%,-10%
COCCOCCn1c(/C=C/c2ccccc2)nc2ccccc21,1.4µM*,1.7µM*,13µM*,-6%,1.4µM*,?
O=C(CCCc1ccccc1)c1ccccc1,1.6µM*,0.76µM*,/,6%,1.4µM*,?
Cc1ccc(OCC(=O)Nc2ccccc2C(N)=O)cc1,2.5µM*,8.5µM*,/,-9%,2.8µM*,?
CC(C)CC(NC(=O)C1CCC(C)CC1)C(=O)OCC(=O)c1ccc(Cl)cc1 (centres undefined),/,-9%,2%,/,/,/
Nc1ccc(-c2nc3ccccc3[nH]2)cc1,1.6µM*,9.5µM*,4.5µM*,?,0.45µM*,2.9µM*
Cc1sc2nc(-c3ccco3)oc(=O)c2c1C,9%,?,20%,-6%,12%,14%
CCOC(=O)c1sc(NC(=O)Nc2cccc(Cl)c2)cc1C,2.5µM*,1.7µM*,?,?,?,?
COc1ccccc1C(=O)Nc1nnc(S(=O)(=O)N(C)c2ccc(Cl)cc2)s1,/,-7%,/,/,/,/
O=C(COC(=O)c1cnccn1)c1ccccc1,1%,?,-16%,3%,-5%,-2%
NC(=O)c1ccsc1NC(=O)COC(=O)/C=C/c1ccccc1,7%,11µM*,/,1%,0%,-17%
COC(=O)[C@H](Cc1ccccc1)NC(=O)O[C@@H]1Cc2cc(OC)ccc2O[C@H]1c1cccc(OC)c1,/,/,3%,/,/,/
CCOc1ccccc1CNC(=O)c1ccc2c(c1)N(Cc1ccc(C)cc1)CCS2,/,-9%,-15%,/,/,/
COC(=O)c1cc2c(=O)c3ccccc3oc2nc1C,2.2µM*,11µM*,/,-6%,?,?
COc1ccc2cc(/C(C)=N/NC(=O)C3CC3)ccc2c1,2.5µM*,2.4µM*,16µM*,1%,2.8µM*,18µM*
O=C(CSc1nc(-c2ccccc2)cn1-c1ccccc1F)Nc1ccc(F)cc1,/,-3%,/,/,/,/
c1csc(-c2nc3ccccn3c2Nc2ccc3c(c2)OCCO3)c1,/,?,-5%,/,/,/
COc1ccccc1NC(=O)C1=C(C)Nc2nc(SC)nn2C1c1ccccc1Cl (centres undefined),/,1%,3%,/,/,/
Cc1ccc2ncc(NC(=O)c3ccc(F)cc3)c(=O)n2c1,26%,?,-23%,3%,26%,?
SMILES,NPC1 prom act,FLuc counter,SMN2 splice up,uPA generation,Rab9 promoter act,ELG1 genotox
Oc1c(Cl)cc(Cl)cc1C=Nc1ccc2c(c1)OCCO2,0%,27µM*,/,-4%,-7%,15%
Clc1ccc(/C=N/NC2=Nc3cccc4cccc2c34)cc1,0.63µM*,1.7µM*,11µM*,5%,0.63µM*,?
O=[N+]([O-])c1ccc(S(=O)(=O)Cc2ccccc2)c2nonc12,/,/,-6%[9.22 µM],/,/,/
O=C(Cc1ccccc1[N+](=O)[O-])NCc1ccccc1Cl,3.5µM*,7.6µM*,?,/,2.8µM*,?
COc1ccc(/C=C/c2cc(C(F)(F)F)[nH]c(=O)n2)cc1OC,-5%,?,/,-13%,-1%,1%
COc1cc(/C=C2\SC(=S)N(NC(=O)c3cccnc3)C2=O)ccc1O,-1%,17µM*,/,-6%,-1%,-2%
COc1ccc(Br)cc1/C=N/Nc1cccc(C(=O)O)c1,3.2µM*,21µM*,11µM*,-3%,1.6µM*,?
Nc1ccc2nc(-c3ccc(-c4nc5ccc(N)cc5[nH]4)cc3)[nH]c2c1,-6%,-16%,/,8%,-1%,-5%
COc1ccc(-c2cc(-c3c(O)c(OC)c4occc4c3OC)[nH]n2)cc1,-1%,17µM*,-35%,/,3%,-2%
CC#CC#Cc1cccc(=O)o1,-20%,4%,/,5µM*,-56%,2%
CC(=O)Nc1ccc(OCc2nnc(-c3ccccc3)o2)cc1,3%,-14%,/,7%,14%,11%
CCOc1cccc(-c2csc(C3COc4ccccc4O3)n2)c1 (centres undefined),?,2.1µM*,4µM*,0%,4µM*,?
CCC(=O)Nc1cc(-c2cn3cccnc3n2)ccc1OC,/,3%,/,/,/,/
Brc1ccc(C=Nc2ccc3c(c2)OCCOCCOCCO3)s1,0%,11µM*,-1%,-2%,2%,0%
COc1ccc(-c2ccc(SC)nn2)cc1,0.5µM*,1.5µM*,1.8µM*,-18%,0.1µM*,-8%
COC(=O)c1ccccc1-c1ccc(/C=N/NC(N)=O)o1,-2%,6%,/,-4%,-2%,4%
COc1ccc(-c2nc(-c3ccc(Br)o3)no2)cc1OC,?,?,14µM*,-2%,3.2µM*,21µM*
CCOC(=O)c1sc(N/N=C/c2ccccc2)nc1C,2.8µM*,2.7µM*,13µM*,3%,1.6µM*,8.2µM*
CCOc1ccc(NC(=O)Nc2ccccc2C(N)=O)cc1,8%,1.2µM*,6%,-9%,0%,2%
Cc1ccc(CNC(=O)Cn2c(=O)n(Cc3ccccc3)c(=O)c3c2c2cc(C)ccc2n3C)cc1,/,-1%,/,/,/,/
O=C(COC(=O)c1ccccc1[N+](=O)[O-])c1ccc2c(c1)OCO2,0.32µM*,0.019µM*,/,-3%,0.32µM*,?

# Compound activity as filed in PubChem.
